Results: ChEMBL document CHEMBL5606458, “ASAP - ZIKV NS2B-NS3 protease fluorescence single point” (2024)
Hit rate of the full screen: of about 2,700 compounds, about 160 (5.9%) showed an effect of 50% or more. What follows is part of a selection rich in strong results, with near analogues and random picks from the rest.

Biological target: Nonstructural protein 3 (Zika virus) (UniProt A0A024AXB9)
Sequence (A0A024AXB9 as listed by the source): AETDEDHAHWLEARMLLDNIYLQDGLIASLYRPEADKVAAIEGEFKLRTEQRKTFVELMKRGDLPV

## c1ccc(COC2CCN(Cc3c[nH]c4ccccc34)CC2)cc1
PRVABC59, Concentration 49.5 uM, Number of replicates 2.0, Standard deviation 2.313702836748105 %
  inhibition: 23.5%
PRVABC59, Concentration 99.01 uM, Number of replicates 2.0, Standard deviation 1.2274106375778986 %
  inhibition: 39.6%
PRVABC59, Concentration 198.0 uM, Number of replicates 2.0, Standard deviation 0.262548566589399 %
  inhibition: 58.3%

## FC(F)(F)c1ccccc1C1CCN(Cc2c[nH]c3ccccc23)CC1
PRVABC59, Concentration 49.5 uM, Number of replicates 2.0, Standard deviation 0.039004379485921774 %
  inhibition: 33%
PRVABC59, Concentration 99.01 uM, Number of replicates 2.0, Standard deviation 0.833177783151486 %
  inhibition: 38.2%
PRVABC59, Concentration 198.0 uM, Number of replicates 2.0, Standard deviation 1.0547312903060968 %
  inhibition: 41.8%

## c1cc(C2CCN(Cc3c[nH]c4ccccc34)CC2)c2ccncc2c1
PRVABC59, Concentration 49.5 uM, Number of replicates 2.0, Standard deviation 0.9049501572428696 %
  inhibition: 65.6%
PRVABC59, Concentration 99.01 uM, Number of replicates 2.0, Standard deviation 0.6350269036884285 %
  inhibition: 80.3%
PRVABC59, Concentration 198.0 uM, Number of replicates 2.0, Standard deviation 0.1685064720944352 %
  inhibition: 90%

## c1ccc2c(CN3CCC(c4cscn4)CC3)c[nH]c2c1
PRVABC59, Concentration 49.5 uM, Number of replicates 2.0, Standard deviation 0.07712401232790286 %
  inhibition: 65.8%
PRVABC59, Concentration 99.01 uM, Number of replicates 2.0, Standard deviation 0.031176529605690447 %
  inhibition: 79.9%
PRVABC59, Concentration 198.0 uM, Number of replicates 2.0, Standard deviation 0.07383858119278165 %
  inhibition: 89.2%

## C#CCn1ccnc(N2CC[C@H](CO)C2)c1=O
PRVABC59, Concentration 49.5 uM, Number of replicates 2.0, Standard deviation 1.0450300973032534 %
  inhibition: 12.1%
PRVABC59, Concentration 99.01 uM, Number of replicates 2.0, Standard deviation 3.6329706761941627 %
  inhibition: 19.8%
PRVABC59, Concentration 198.0 uM, Number of replicates 2.0, Standard deviation 1.3173095282768474 %
  inhibition: 33.5%

## CCCC[C@@H](NC(=O)OC(C)(C)C)C(=O)N[C@@H](C(=O)NCc1ccc(CN)cc1)c1ccc(OCc2ccccc2)cc1
PRVABC59, Concentration 49.5 uM, Number of replicates 2.0, Standard deviation 0.1534981479270999 %
  inhibition: 98.5%
PRVABC59, Concentration 99.01 uM, Number of replicates 2.0, Standard deviation 0.024832248793042588 %
  inhibition: 99.6%
PRVABC59, Concentration 198.0 uM, Number of replicates 2.0, Standard deviation 0.14898809796164614 %
  inhibition: 99%

## CCCC[C@H](NC(=O)OC(C)(C)C)C(=O)N[C@H](C(=O)NCc1ccc(C(N)=O)cc1)c1ccc(OCc2ccccc2)cc1
PRVABC59, Concentration 49.5 uM, Number of replicates 2.0, Standard deviation 0.2512152790248196 %
  inhibition: -3.29%
PRVABC59, Concentration 99.01 uM, Number of replicates 2.0, Standard deviation 1.1330320426444238 %
  inhibition: 4.53%
PRVABC59, Concentration 198.0 uM, Number of replicates 2.0, Standard deviation 0.18969183837952716 %
  inhibition: 69.4%

## CCn1ccnc(N2CC[C@H](c3cccnc3)C2)c1=O
PRVABC59, Concentration 49.5 uM, Number of replicates 2.0, Standard deviation 0.6295639977718405 %
  inhibition: 11.1%
PRVABC59, Concentration 99.01 uM, Number of replicates 2.0, Standard deviation 0.9611868657983497 %
  inhibition: 17.2%
PRVABC59, Concentration 198.0 uM, Number of replicates 2.0, Standard deviation 2.077820749798943 %
  inhibition: 29.9%

## O[C@@H]1CNC[C@H]1c1c[nH]c2ccccc12
PRVABC59, Concentration 49.5 uM, Number of replicates 2.0, Standard deviation 0.0908773719339778 %
  inhibition: 4.36%
PRVABC59, Concentration 99.01 uM, Number of replicates 2.0, Standard deviation 0.868383551474818 %
  inhibition: 12%
PRVABC59, Concentration 198.0 uM, Number of replicates 2.0, Standard deviation 1.0703330421004655 %
  inhibition: 25.3%

## CCn1ccnc(N2CC[C@H](C#N)C2)c1=O
PRVABC59, Concentration 50.0 uM, Number of replicates 1.0
  inhibition: 9.92%
PRVABC59, Concentration 100.0 uM, Number of replicates 2.0, Standard deviation 3.4431722905816002 %
  inhibition: 15.4%
PRVABC59, Concentration 200.0 uM, Number of replicates 3.0, Standard deviation 5.353488841443075 %
  inhibition: 26.6%

## CCn1ccnc(N2CC[C@@H](CC#N)C2)c1=O
PRVABC59, Concentration 49.5 uM, Number of replicates 2.0, Standard deviation 4.2825905047110036 %
  inhibition: 7.54%
PRVABC59, Concentration 99.01 uM, Number of replicates 2.0, Standard deviation 3.0053265516656906 %
  inhibition: 14.9%
PRVABC59, Concentration 198.0 uM, Number of replicates 2.0, Standard deviation 1.5959318913639373 %
  inhibition: 26%

## CCn1ccnc(N(C)[C@@H](CO)Cc2c[nH]c3ccccc23)c1=O
PRVABC59, Concentration 49.5 uM, Number of replicates 2.0, Standard deviation 1.5047267855359387 %
  inhibition: 5.63%
PRVABC59, Concentration 99.01 uM, Number of replicates 2.0, Standard deviation 0.8040526249565179 %
  inhibition: 13%
PRVABC59, Concentration 198.0 uM, Number of replicates 2.0, Standard deviation 1.5605190977207197 %
  inhibition: 25.3%

## O[C@H]1CCCN(Cc2c[nH]c3ccccc23)C1
PRVABC59, Concentration 49.5 uM, Number of replicates 2.0, Standard deviation 18.69396289412785 %
  inhibition: 21%
PRVABC59, Concentration 99.01 uM, Number of replicates 2.0, Standard deviation 0.9286103864725214 %
  inhibition: 13.9%
PRVABC59, Concentration 198.0 uM, Number of replicates 2.0, Standard deviation 2.4132961769541357 %
  inhibition: 24.7%

## c1ccc2c(CN3CCC(c4c[nH]c5cccnc45)CC3)c[nH]c2c1
PRVABC59, Concentration 49.5 uM, Number of replicates 2.0, Standard deviation 1.80837898184189 %
  inhibition: 63.8%
PRVABC59, Concentration 99.01 uM, Number of replicates 2.0, Standard deviation 1.3316731742493602 %
  inhibition: 74.9%
PRVABC59, Concentration 198.0 uM, Number of replicates 2.0, Standard deviation 0.976733320927472 %
  inhibition: 81.5%

## c1ccc2c(CN3CCC(c4c[nH]c5ncccc45)CC3)c[nH]c2c1
PRVABC59, Concentration 49.5 uM, Number of replicates 2.0, Standard deviation 1.5803867849339672 %
  inhibition: 58.2%
PRVABC59, Concentration 99.01 uM, Number of replicates 2.0, Standard deviation 1.538935865185685 %
  inhibition: 72.5%
PRVABC59, Concentration 198.0 uM, Number of replicates 2.0, Standard deviation 1.43011742277759 %
  inhibition: 82.3%

## c1cnc2c(C3CCN(Cc4c[nH]c5ncccc45)CC3)c[nH]c2c1
PRVABC59, Concentration 49.5 uM, Number of replicates 2.0, Standard deviation 1.618110911749522 %
  inhibition: 7.76%
PRVABC59, Concentration 99.01 uM, Number of replicates 2.0, Standard deviation 1.5506891039488269 %
  inhibition: 16.5%
PRVABC59, Concentration 198.0 uM, Number of replicates 2.0, Standard deviation 1.1046722712184134 %
  inhibition: 29.8%

## C[C@@H](CO)N1CC[C@H](c2c[nH]c3ccccc23)C1
PRVABC59, Concentration 49.5 uM, Number of replicates 2.0, Standard deviation 2.959092091051968 %
  inhibition: -1.43%
PRVABC59, Concentration 99.01 uM, Number of replicates 2.0, Standard deviation 1.9403190167556676 %
  inhibition: 0.816%
PRVABC59, Concentration 198.0 uM, Number of replicates 2.0, Standard deviation 2.4285693519175138 %
  inhibition: 5.47%

## c1cc(CN2CCC(c3c[nH]c4ncccc34)CC2)c2[nH]ccc2c1
PRVABC59, Concentration 49.5 uM, Number of replicates 2.0, Standard deviation 0.810920201040277 %
  inhibition: 22.9%
PRVABC59, Concentration 99.01 uM, Number of replicates 2.0, Standard deviation 0.8653267248460199 %
  inhibition: 30.1%
PRVABC59, Concentration 198.0 uM, Number of replicates 2.0, Standard deviation 1.207313671508752 %
  inhibition: 32%

## N#C[C@H]1CCCN(Cc2c[nH]c3ccccc23)C1
PRVABC59, Concentration 49.5 uM, Number of replicates 2.0, Standard deviation 3.0443309311516127 %
  inhibition: 3.62%
PRVABC59, Concentration 99.01 uM, Number of replicates 2.0, Standard deviation 5.606340240027709 %
  inhibition: 5.66%
PRVABC59, Concentration 198.0 uM, Number of replicates 2.0, Standard deviation 2.4427254668079588 %
  inhibition: 8.81%

## C[C@@H](Cc1c[nH]c2ccccc12)N1CC[C@H](n2ncc3ccccc32)C1
PRVABC59, Concentration 49.5 uM, Number of replicates 2.0, Standard deviation 0.39220306220212786 %
  inhibition: 9.38%
PRVABC59, Concentration 99.01 uM, Number of replicates 2.0, Standard deviation 0.9766631885715499 %
  inhibition: 10.3%
PRVABC59, Concentration 198.0 uM, Number of replicates 2.0, Standard deviation 1.7687599327172854 %
  inhibition: 8.18%
